High-throughput results from PubChem.
An excerpt weighted towards active compounds, which were near 3.7% of everything screened.
TIM10 inh = growth inhibitors of isogenic TIM10 control yeast, primary screen, counter-screen for tim10-1 yeast inhibitor project, luminescence, uHTS | hit rate 1.4% among 330,000 | inhibition, % at 10 µM | S. cerevisiae TIM10 strain growth, BacTiter-Glo luminescence, 24 h;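 active means inhibition of 40% or more at the single tested concentration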;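 further: wild-type TIM10 isogenic control strain grown at permissive 25 °C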
V-ATPase pH = regulators of yeast V-ATPase proton pumping, primary screen, pHLuorin cytosolic pH fluorescence. S. cerevisiae. response, % at 10 µM. hit rate 0.37% among 350,000. AID 504577, 2011; in the data active means response mostly above about 7.3%, no sharp cut-off; inactive means mostly below about 5.4%; further: actives read high
tim10-1 inh = growth inhibitors of tim10-1 mutant yeast, primary screen, luminescence, uHTS; S. cerevisiae tim10-1 ts strain growth, BacTiter-Glo, 24 h; hit rate 2.2% among 330,000; AID 463190, 2010; inhibition, % at 20 µM;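 active means inhibition of at least 40%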;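 further: mutant grown at 25 °C; 0% = DMSO wells with yeast and 100% = wells holding no yeast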
tim23-1 inh = growth inhibitors of tim23-1 mutant yeast, primary screen, luminescence, uHTS; S. cerevisiae tim23-1 growth, BacTiter-Glo luminescence, 24 h; inhibition, % at 20 µM; hit rate 1.3% among 330,000;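 active means growth inhibition of the mutant yeast at or above 50%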;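 further: temperature-sensitive mutant grown at 25 °C; plate controls were DMSO-treated mutant yeast for no effect and medium wells lacking yeast for full effect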
PfHsp90 yeast 2 = growth inhibition of PfHsp90-expressing yeast, primary screen, antimalarial PfHsp90 inhibitor project, S. cerevisiae, BacTiter-Glo luminescence, single point, set 2; hit rate 0.32% among 310,000; inhibition, % at 9.4 µM; BacTiter-Glo ATP, 48 h; yeast lacking PDR1 and PDR3 efflux regulators; AID 504621, 2011;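 active means every replicate shows inhibition above about 80%, whatever the replicate mean, limit read from the data; inconclusive means mean inhibition reaches the set limit but some replicate falls short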;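 further: 0% = DMSO neutral controls and 100% = 20 µM radicicol positive controls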
V-ATPase pH SP = yeast V-ATPase proton pumping modulators, confirmation, S. cerevisiae, pH-sensitive GFP, second cherry-pick; shares compounds with V-ATPase pH; S. cerevisiae pHLuorin cytosolic pH, V-ATPase proton transport; response, % at 10 µM; hit rate 2% among 980; AID 602197, 2012; in the data active means response above about 24%;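 further: plate controls were vehicle wells for no effect and positive control wells for full effect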
Starred values were filed as active, the others as inactive; ? = inconclusive; nt = not tested or not shown.

SMILES	TIM10 inh	V-ATPase pH	tim10-1 inh	tim23-1 inh	PfHsp90 yeast 2	V-ATPase pH SP
Cn1nc(C(=O)NNC(=O)c2ccccc2Br)c2ccccc2c1=O	2.4	9.5*	-1.6	0.5	-14.6	4.2
COc1ccc(C(=O)SC2=NCCS2)cc1OC	-8.1	-1.6	21.1	27.5	nt	nt
COc1cccc(-c2nc(CS(=O)(=O)CC(=O)Nc3cc(F)ccc3F)c(C)o2)c1	-4.6	-3.8	26.0	13.1	4.1	nt
CC(C)COC(=O)NCC12C=CC(O1)C1C(=O)N(c3ccc(Cl)cc3)C(=O)C12 (stereo not given)	13.9	-2.3	33.6	18.0	nt	nt
O=C(c1ccc(CS(=O)Cc2ccc(Cl)cc2)o1)N1CCN(c2ccccc2F)CC1 (stereo not given)	13.7	3.0	10.3	22.6	0.4	nt
COCCN(C(=O)COC(=O)CCn1c(C)csc1=O)c1c(N)n(Cc2ccccc2)c(=O)[nH]c1=O	-5.2	14.9*	-3.9	4.9	11.0	2.1
CC1=NOC(=O)/C1=C/c1ccc2c(c1)OCO2	-1.8	11.1*	-8.2	23.4	-24.9	-31.0
O=C(NCC1CC1)C1(C(F)(F)F)CC(CCc2ccccc2)CCCO1 (stereo not given)	14.1	10.0*	25.7	30.2	-17.3	-0.4
COc1ccc(N2CC(C(=O)Nc3nc4ccc(OC)cc4s3)CC2=O)cc1 (stereo not given)	-4.7	-5.6	32.6	34.2	4.0	nt
Cc1cccc(/C(N)=N/OC(=O)Cc2cccs2)c1	4.0	8.5*	19.2	22.0	18.0	-0.4
CNCc1cc(Cl)cc(OC)c1OC(C)C	nt	7.7*	nt	nt	-22.4	-2.1
CCOCC(=O)N1CCN(Cc2ccc3c(c2)OCO3)CC1	-0.8	9.3*	1.7	12.3	1.0	0.4
O=C(Nc1ccc(N2CCOCC2)cc1Cl)C1CCN(C(=O)OCc2ccccc2)CC1	-5.0	10.3*	7.6	8.0	13.5	3.2
CC(=O)c1ccc(OCC(=O)OCC(=O)N(CC(C)C)c2c(N)n(Cc3ccccc3)c(=O)[nH]c2=O)cc1	1.6	5.7	-5.3	-2.3	nt	nt
COc1ccc(-c2cccc(-c3cc(=O)oc4cc(OC)c(OC)c(OC)c34)c2)cc1	-7.3	8.2*	-1.9	29.6	17.3	-34.6
N=C1/C(=C/c2cccn2Cc2ccc(F)cc2)C(=O)N=C2SC=CN12	-20.6	11.1*	-5.9	-6.9	11.6	-0.6
CC(C(=O)Nc1ccc2c(c1)OCO2)c1ccc([N+](=O)[O-])cc1 (stereo not given)	-10.2	15.3*	-2.0	3.1	-4.9	1.0
Cc1ccc(NC(=O)COC(=O)[C@H](C)N2C(=O)C3CC=CCC3C2=O)cc1S(=O)(=O)N(C)C (stereo not given in full)	3.5	0.3	8.9	1.5	nt	nt
O=C(O)C1CC=CCC1C(=O)NNc1c(Cl)cc(Cl)cc1Cl (stereo not given)	-15.4	11.6*	7.9	16.9	-2.8	0.9
CC(CN1CCCC1)OC(=O)c1ccc(Cl)cc1 (stereo not given)	-3.7	-5.8	-18.6	-10.3	-7.3	nt
CCCC(=O)Nc1ccc(C(=O)Nc2cccc(OC)c2)cc1	8.7	9.7*	-2.0	8.8	7.5	2.7
COc1nn(-c2nc(-c3ccccc3)cc(C(F)(F)F)n2)cc1[N+](=O)[O-]	8.5	17.3*	-3.2	8.1	-33.8	-0.3
O=C(NC(=S)Nc1ccccc1O)c1ccc(-c2ccc(Cl)cc2)o1	-5.1	-6.5	13.6	0.3	-38.3	nt
CCOC(=O)C(c1ccccc1)C(Nc1ccccc1)c1ccccn1 (stereo not given)	25.6	2.0	23.5	25.0	-25.9	nt
CC(C)c1nc2c(c(=O)n(C)c(=O)n2C)n1C	-0.3	-0.7	-9.8	2.2	10.0	nt
SMILES	TIM10 inh	V-ATPase pH	tim10-1 inh	tim23-1 inh	PfHsp90 yeast 2	V-ATPase pH SP
COC(=O)Cn1c(=O)cnc2ccccc21	2.4	1.7	3.8	9.0	2.2	nt
C[C@H](CO)N1C[C@H](C)[C@@H](CN(C)C(=O)Nc2ccccc2)Oc2ncc(-c3ccc(C#N)cc3)cc2C1=O	nt	1.8	nt	nt	nt	nt
CCN(CC(=O)Nc1ccccc1C(F)(F)F)C(=O)CCOc1ccc(C)cc1	9.1	-2.9	15.6	22.1	nt	nt
N#Cc1c(NC(=O)Cn2nc(C(F)(F)F)c3c2CCCC3)sc2c1CCC2	-4.6	10.2*	2.0	-15.3	9.6	14.1
Cc1ccc(-c2n[nH]c(=S)n2-c2ccccc2)cc1	1.6	-1.0	6.4	-29.8	nt	nt
COc1cc(C(=O)NCCc2cc3c(OC)ccc(OC)c3[nH]c2=O)cc(OC)c1OC	16.4	4.0	10.5	13.0	nt	nt
Fc1ccccc1-n1cc(-c2ccccc2)[nH]c1=S	37.8	-3.2	33.2	30.5	-4.8	nt
COCCOc1ccc(C(F)(F)F)cc1NC(=O)c1ccccc1	14.2	-2.1	15.9	17.0	10.8	nt
CCOc1cc2[nH]c(=S)n(C3CC3)c(=O)c2cc1OCC	9.5	11.7*	21.4	-6.6	7.3	-0.6
Cc1cc(=O)c(C(=O)O)nn1-c1ccc(Cl)cc1	-16.3	3.0	4.1	3.4	8.8	-0.6
O=C1C(=Cc2ccncc2)CCCc2ccccc21	nt	-0.2	nt	nt	nt	nt
Cc1ccccc1C(=O)NC(=S)Nc1ccccc1C(=O)O	7.4	5.3	29.6	18.0	-7.6	nt
COc1ccc(CN(C)C(=O)c2ccc3c(=O)n4c(nc3c2)CCC4)c(OC)c1	-15.2	2.6	-20.9	-24.9	nt	nt
Cc1ccc2oc(C(=O)N(C)Cc3ccc(C)o3)c(C)c2c1	0.3	12.1*	18.7	20.8	-17.9	68.5*
C#C[C@]1(O)CC[C@H]2[C@@H]3CCc4cc(OC)ccc4[C@H]3CC[C@@]21C	20.9	0.6	23.4	26.7	-5.4	nt
CCOC(=O)c1c(C)[nH]c(C)c1C(=O)COC(=O)/C=C/c1ccc(OC(F)F)cc1	17.8	10.2*	22.8	25.9	-7.5	3.7
O=C1CN(C(=O)CSc2nc3ccccc3c(=O)n2CC2CCCO2)c2ccccc2N1 (stereo not given)	-5.8	10.8*	6.7	6.8	-5.1	-1.2
Nc1ccc(-c2cnc(N)c(C(=O)c3cccnc3)n2)cn1	nt	-1.2	nt	nt	13.9	nt
COc1ccc(-c2cc(C(=O)NCCCn3ccnc3)no2)cc1OC	-19.5	11.8*	8.3	-5.7	nt	-0.8
O=C(OC1CCCCC1=O)c1cccc(S(=O)(=O)N2CCOCC2)c1 (stereo not given)	9.2	2.6	-8.9	4.8	-5.8	nt
CCc1nonc1NC(=O)c1oc2ccc(F)cc2c1C	-12.8	3.9	27.3	6.8	-47.0	nt
CCOc1cc(/C=N/NC(=O)c2cccc(S(=O)(=O)N3CCCC3)c2)ccc1OCC(=O)N(C)C	-0.8	18.7*	1.7	-7.2	21.8	-3.1
